Results from PubChem BioAssay.
Values joined by “and” are separate entries in the source; they are usually repeats but may differ in a detail not shown here. Identical values can stand only once. Results filed as inconclusive are left out. Active and inactive are the calls of the source. Rule as the data show it, unless noted: active = inhibition above about 80%; inactive = the rest.

What was measured:
[1] = JHH-DIPG-1 glioma cell viability, MIPE5.0 library, CellTiter-Glo luminescence, qHTS (AID 1347067; cut-off not given, nearly all actives have AC50 up to about 26 µM;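 also: cells exposed to compound for 48 hours before readout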); details: JHH-DIPG-1 glioma viability, CellTiter-Glo ATP luminescence
[2] = SU-DIPG-XXV glioma cell viability, MIPE5.0 library, qHTS (AID 1347068; cut-off not given, nearly all actives have IC50 up to about 30 µM)
[3] = liver-stage malaria parasite growth inhibition, primary screen, cell-based, HepG2, luciferase luminescence, HepG2 viability (AID 624349; in the data active = parasite load remaining mostly below about 12%, no sharp cut-off; inactive = mostly above about 10%;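 also: 100% = mean of DMSO negative control wells on the same plate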); details: P. berghei liver stage in HepG2, luciferase luminescence, concentration not given here; parasite load remaining: stronger effect = lower value; viability: measured here: HepG2 viability without parasites
[4] = SU-DIPG-VI glioma cell viability, MIPE4.0 library, CellTiter-Glo luminescence, qHTS (AID 1347066; cut-off not given, nearly all actives have AC50 up to about 30 µM;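 also: cells exposed to compound for 48 hours before readout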); details: CellTiter-Glo ATP luminescence
[5] = modifiers of HSF1 nuclear foci, imaging, Selleck Cancer Library (AID 1347162; in the data active = plate-normalised HSF1 focus index below about 0.46); details: human cells, at 10 µM; SSMD: measured here: HSF1 foci SSMD mean; cell count: measured here: cell number; plate-normalised HSF1 focus index: stronger effect = lower value
[6] = sensitizers of A549 cells to miR-34 induction, primary screen, imaging, A549 dox-inducible miR-34, nuclei and caspase counts (AID 1347080;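 active = compounds whose cell count with miR-34 switched on is under 0.7 times the count with it off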); details: A549 miR-34 inducible, Hoechst nuclei count, 48 h
[7] = survival rescue of mitochondrial mutant cells in low glucose, primary screen, MELAS cybrids, Rieske KO mouse fibroblasts, CellTiter-Glo (AID 1508586;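 active = mean z-score across replicates of 1.96 or higher in either the MELAS or the Rieske mutant cell line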;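 also: z relative to plate mean and SD of compound and empty wells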)
[8] = LFS_MB_P medulloblastoma growth inhibition, cell-based, chromothripsis tumors, cisplatin or BGB combos (AID 1671449); details: LFS_MB_P medulloblastoma cells;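 also: cells exposed for 96 hours; 0% = vehicle DMSO and 100% = killing by high DMSO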
[9] = HDN33 neuroblastoma growth inhibition, cell-based, chromothripsis tumors, cisplatin or BGB combos (AID 1671450); details: HDN33 neuroblastoma cells, stronger effect = higher value;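 also: cells exposed to compound for four days; 0% = vehicle DMSO and 100% = cell killing by high DMSO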
[10] = ICB984 medulloblastoma cell growth inhibition, synergistic combos for chromothripsis tumors, cisplatin or BGB combos (AID 1671451; call rule not given here;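 also: cells exposed for 96 hours before readout; 0% = vehicle DMSO and 100% = killing by high DMSO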); details: ICB984 medulloblastoma cells, drug combinations, stronger effect = higher value
[11] = LFS_MB_1R medulloblastoma cell growth inhibition, synergistic combos for chromothripsis tumors, cisplatin or BGB combos (AID 1671452); details: LFS_MB_1R medulloblastoma cells, stronger effect = higher value;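 also: cells exposed for 96 hours before readout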
[12] = HTB85 osteosarcoma cell growth inhibition, synergistic combos for chromothripsis tumors, BGB or cisplatin IC20 combos (AID 1671453); details: HTB85 osteosarcoma cells, drug combinations, stronger effect = higher value;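 also: cells exposed for 96 hours before readout; 0% = vehicle DMSO and 100% = high DMSO killing control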
[13] = CRL2098 osteosarcoma cell growth inhibition, synergistic combos for chromothripsis tumors, BGB or cisplatin IC20 combos (AID 1671454); details: CRL2098 osteosarcoma cells, drug combinations, stronger effect = higher value;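 also: cells exposed for 96 h before readout; 0% = vehicle DMSO and 100% = killing by high DMSO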
[14] = HD-MB03 medulloblastoma cell growth inhibition, synergistic combos for chromothripsis tumors, BGB or cisplatin IC20 combos (AID 1671455; in the data active = inhibition above about 83%;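 also: 0% = vehicle DMSO and 100% = high DMSO as cytotoxic control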); details: HD-MB03 medulloblastoma cells, stronger effect = higher value
[15] = UWB1.289 ovarian carcinoma cell growth inhibition, synergistic combos for chromothripsis tumors, BGB or cisplatin combos (AID 1671456); details: UWB1.289 ovarian carcinoma cells, stronger effect = higher value;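 also: cells exposed to compound for four days; 0% = vehicle DMSO and 100% = killing by high DMSO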
[16] = LFS_MB_2R medulloblastoma cell growth inhibition, synergistic combos for chromothripsis tumors, cisplatin combos (AID 1671457); details: LFS_MB_2R medulloblastoma cells, stronger effect = higher value;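 also: cells exposed to compound for four days before readout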
[17] = MDA-MB-436 breast carcinoma cell growth inhibition, synergistic combos for chromothripsis tumors, BGB or cisplatin combos (AID 1671458; call rule not given here;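 also: cells exposed for 96 hours; 0% = vehicle DMSO and 100% = killing by high DMSO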); details: MDA-MB-436 breast carcinoma growth inhibition, drug combinations, stronger effect = higher value
[18] = UWB1.289_BRCA1 ovarian cancer growth, cell-based, BGB or cisplatin combinations (AID 1671459); details: UWB1.289 BRCA1 ovarian carcinoma, drug combinations, stronger effect = higher value
[19] = human astrocyte viability loss, single and combined drugs, cytotoxicity control for chromothriptic childhood tumor combination screen, cell-based, BGB or cisplatin IC20 combos (AID 1671460); details: Human astrocytes, drug combinations, stronger effect = higher value;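 also: cells exposed to compounds for 96 hours before viability readout; 0% = vehicle and 100% = killing control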
[20] = growth inhibition of BT084 medulloblastoma cells, cell-based, ICGC_MB145, cisplatin and BGB IC40 combos (AID 1671461); details: drug combinations, stronger effect = higher value;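 also: cells exposed to drugs for 96 hours; 0% = vehicle DMSO and 100% = high DMSO full killing control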
[21] = growth inhibition of RCMB18 medulloblastoma cells, cell-based, cisplatin and BGB IC40 combos (AID 1671462); details: stronger effect = higher value;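 also: cells exposed to compound for four days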
[22] = growth inhibition of CRL1545 osteosarcoma cells, cell-based, cisplatin and BGB IC20 combos (AID 1671464); details: stronger effect = higher value;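 also: cells exposed to compound for 96 hours before readout; 0% = vehicle DMSO and 100% = high DMSO killing control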
[23] = measured here: combination with BGB IC40, at 0.05 µM
[24] = measured here: with BGB IC20 combination, at 0.5 µM
[25] = measured here: with cisplatin IC20 combination, at 0.5 µM
[26] = measured here: combination with cisplatin, at 0.5 µM
[27] = measured here: combination with cisplatin, at 5 µM

## COc1cc2nccc(Oc3ccc(NC(=O)c4cn(C(C)C)c(=O)n(-c5ccc(F)cc5)c4=O)cc3F)c2cc1OC
[1]
  outcome: inactive
[2]
  outcome: inactive

## NC(=O)c1ccc2nc(-c3ccc(Oc4ccc(Cl)cc4)cc3)[nH]c2c1
[3]
  parasite load remaining: 38.6% (inactive)
  viability: 91.3%
[4]
  outcome: inactive
[2]
  outcome: inactive
[5]
  SSMD: 0.89
  cell count: 6720
  plate-normalised HSF1 focus index: 1.06 (inactive)

## Nc1nc(F)nc2c1ncn2C1OC(COP(=O)(O)O)C(O)C1O (stereo not given)
[1]
  outcome: inactive
[2]
  outcome: inactive
[6]; stronger effect = lower value, cell number ratio, induced over uninduced
  fold change: 0.831 (inactive)
[6]; measured here: relative caspase fold change +Dox/-Dox
  fold change: 1.44
[6]; measured here: total cells with miR-34 induction, stronger effect = lower value
  cell count: 1120
[6]; measured here: total cells without miR-34 induction
  cell count: 1350
[7]; MELAS cybrid survival, CellTiter-Glo 48 h, stronger effect = higher value
  z-score: 1.34 (inactive)
[7]; Rieske KO mouse fibroblast survival, CellTiter-Glo 72 h
  z-score: 0.326
[8]; at 0.5 µM, stronger effect = higher value
  inhibition: -6.1% (inactive) and -16% (inactive)
[8]; measured here: combination with BGB IC20, at 0.005 µM
  inhibition: -22.8% and 0.183%
[8]; measured here: combination with BGB IC40, at 0.005 µM
  inhibition: -34.6% and 88.8%
[8]; [23]
  inhibition: -38.1% and -2.46%
[8]; measured here: combination with cisplatin, at 0.5 µM, stronger effect = higher value
  inhibition: -18.5% and -25%
[8]; measured here: combination with cisplatin, at 5 µM, stronger effect = higher value
  inhibition: -36% and -9.03%
[9]; BGB combo, at 5 µM
  inhibition: 8.47% and 22.7%
[9]; at 0.5 µM
  inhibition: -18.9% (inactive) and 5.11% (inactive)
[9]; cisplatin combo, at 5 µM
  inhibition: 34% and 24.2%
[9]; [24]
  inhibition: -23% and -1.08%
[9]; [25]
  inhibition: -13.9% and 12.9%
[9]; single agent, at 5 µM
  inhibition: 32.2% and 15.4%
[10]; BGB IC20 combo, at 0.005 µM
  inhibition: -19.2% and -1.57%
[10]; BGB IC40 combo, at 0.005 µM
  inhibition: -13.6% and -18.3%
[10]; BGB IC40 combo, at 0.05 µM
  inhibition: -31.2% and -1.01%
[10]; at 0.5 µM
  inhibition: -29.2% (inactive) and -28.4% (inactive)
[10]; cisplatin combo, at 0.05 µM
  inhibition: -35.9% and -6.12%
[10]; cisplatin combo, at 0.5 µM
  inhibition: -20.9% and -39.7%
[10]; cisplatin combo, at 5 µM
  inhibition: -37.1% and 11.4%
[10]; measured here: 5 uM single agent, at 5 µM
  inhibition: 0.546% and -0.896%
[11]; at 0.5 µM
  inhibition: -6.95% (inactive) and -19.6% (inactive)
[11]; [23]
  inhibition: -26.6% and -4.09%
[11]; [26]
  inhibition: -0.649% and -47.1%
[11]; [27]
  inhibition: -27.4% and 0.798%
[12]; at 0.5 µM
  inhibition: -3.37% (inactive) and -4.43% (inactive)
[12]; measured here: with BGB IC20, at 0.5 µM
  inhibition: -4.86% and 13.2%
[12]; measured here: with BGB IC20, at 5 µM
  inhibition: 45.3% and 42.7%
[12]; measured here: with cisplatin IC20, at 0.5 µM
  inhibition: -6.04% and -18.8%
[12]; measured here: with cisplatin IC20, at 5 µM
  inhibition: 12.2% and 45.7%
[12]; single agent, at 5 µM
  inhibition: 36% and 50.6%
[13]; at 0.5 µM
  inhibition: 89.7% (active) and 91.2% (active)
[13]; measured here: combination with BGB at IC20, at 0.5 µM
  inhibition: 89.6% and 91.3%
[13]; measured here: combination with cisplatin at IC20, at 0.5 µM
  inhibition: 88.8% and 92.6%
[14]; at 0.5 µM
  inhibition: -9.66% (inactive) and -9.92% (inactive)
[14]; measured here: combo with BGB at IC20, at 0.5 µM
  inhibition: -18.1% and -5.96%
[14]; measured here: combo with cisplatin at IC20, at 0.5 µM
  inhibition: -7.22% and -17%
[15]; at 0.5 µM
  inhibition: 0.55% (inactive) and 0.43% (inactive)
[15]; measured here: inhibition with BGB combination, at 0.05 µM
  inhibition: -14.7% and -18.8%
[15]; measured here: inhibition with cisplatin combination, at 0.05 µM
  inhibition: 7.04% and -2.8%
[16]; at 0.5 µM
  inhibition: -15.7% (inactive) and -21.8% (inactive)
[16]; [26]
  inhibition: -20.2% and -35.8%
[16]; [27]
  inhibition: -11.6% and -19.4%
[17]; at 0.5 µM
  inhibition: -9.15% (inactive) and -15.9% (inactive)
[17]; measured here: BGB combination, at 0.5 µM
  inhibition: -8.11% and -21.9%
[17]; measured here: BGB combination, at 5 µM
  inhibition: -2.69% and -3.01%
[17]; measured here: cisplatin combination, at 0.5 µM
  inhibition: -21.1% and -19.1%
[17]; measured here: cisplatin combination, at 5 µM
  inhibition: -5.75% and -5.25%
[18]; BGB combination, concentration series, at 5 µM
  inhibition: 11.6% and 15.8%
[18]; at 0.5 µM
  inhibition: -0.02% (inactive) and -0.87% (inactive)
[18]; cisplatin combination, concentration series, at 5 µM
  inhibition: 11.9% and 23.4%
[19]; at 0.5 µM
  inhibition: 1.35% (inactive) and 3.3% (inactive)
[19]; measured here: combo with BGB IC20, at 0.5 µM
  inhibition: -1.03% and 7.99%
[19]; measured here: combo with cisplatin IC20, at 0.5 µM
  inhibition: -5.99% and 1.9%
[20]; at 0.5 µM
  inhibition: -11.5% (inactive) and -3.83% (inactive)
[20]; cisplatin combination, at 0.5 µM
  inhibition: -36% and -5.18%
[20]; cisplatin combination, at 5 µM
  inhibition: 4.67% and -96.3%
[20]; measured here: BGB IC40 combination 0.05 uM, at 0.05 µM
  inhibition: -40.8% and -7.89%
[20]; single agent, at 5 µM
  inhibition: -1.22% and 8.96%
[21]; at 0.5 µM
  inhibition: -12.8% (inactive) and -10.2% (inactive)
[21]; cisplatin combo, at 5 µM
  inhibition: 18.6% and -15.8%
[21]; measured here: BGB IC40 combination, at 0.05 µM
  inhibition: -56.2% and -25.6%
[21]; [26]
  inhibition: 24.5% and -1.4%
[21]; single agent, at 5 µM
  inhibition: -15.5% and 3.22%
[22]; at 0.5 µM
  inhibition: -20.4% (inactive) and 8.11% (inactive)
[22]; [24]
  inhibition: -8.22% and 10.3%
[22]; [25]
  inhibition: -28.6% and 5.54%
[22]; single agent, at 0.05 µM
  inhibition: 18.9% and -12.8%
[22]; single agent, at 5 µM
  inhibition: -12.4% and -14.9%
